# Hits are enriched below; roughly 2.4% of the tested compounds scored in any of these assays.
# Pol iota inh: qHTS for Inhibitors of Polymerase Iota. DNA polymerase iota (Homo sapiens), Q9UNA4. Pol iota fluorescent replication assay, 10 min. Potency, µM (series often up to 115 µM), inactives show top-dose activity, negative = inhibition, actives largely listed as inhibitors. actives 1% (n = 390,000)
#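 Fluorescent replication assay read twice, at 0 min and 10 min after adding 50 nM (final) substrate. Enzyme (10 nM) and compounds were first incubated 15 min at room temperature; enzyme-free buffer wells were negative controls.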
# WRN helicase inh: qHTS for Inhibitors of WRN Helicase | Bifunctional 3'-5' exonuclease/ATP-dependent helicase WRN (Homo sapiens), Q14191 | WRN helicase unwinding, fluorescent forked duplex, kinetic | Potency, µM (highest dose often 114 µM), for inactives: top-dose activity change, negative = inhibition, most hits filed as inhibitors | actives 0.46% (n = 360,000); further: on the % scale 0 is the no-effect control and ±100 the full control effect; nearly all actives have a fitted effect of over 55% in size
#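 Enzyme (20 nM final) and test compound sit together 15 min at room temperature before substrate addition. Substrate is a single-forked duplex oligonucleotide (100 nM) labelled with fluorophore and quencher, with 2 mM ATP; helicase unwinding raises red fluorescence, read kinetically.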
# FEN1 inhibitor: qHTS Assay for the Inhibitors of Human Flap endonuclease 1 (FEN1); Recombinant FEN1 flap cleavage, fluorescence, 15 min; Potency, µM (titrated, usually from 114 µM), inactives show at the top dose activity change, negative = inhibition, hits mostly inhibitors; actives 0.35% (n = 390,000); further: on the % scale 0 is the no-effect control and ±100 the full control effect; nearly all actives have a fitted effect of over 65% in size
#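 Concentration–response screening of FEN1 (10 nM): 15 min compound preincubation at room temperature, reaction started with 50 nM substrate and read at 0 and 15 min. Corrected, normalized data were fitted by a four-parameter Hill equation.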
# Pol kappa inh: qHTS for Inhibitors of Polymerase Kappa. DNA polymerase kappa (Homo sapiens), Q9UBT6. purified Pol kappa, fluorescent DNA synthesis assay, 10 min. Potency, µM (titrated, usually from 107 µM), for the others: at the highest dose activity, negative = inhibition, most hits filed as inhibitors. actives 0.53% (n = 400,000); further: on the % scale 0 is the no-effect control and ±100 the full control effect
#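 First, compounds were pin-transferred onto 10 nM Pol kappa. After 15 min at room temperature, substrate was added to 50 nM final. Fluorescence was then measured kinetically at 0 and 10 min.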
# POLH inh: qHTS for Inhibitors of Polymerase Eta; DNA polymerase eta (Homo sapiens), Q9Y253; recombinant Pol eta, fluorescent DNA replication assay; Potency, µM (highest dose often 114 µM), for the others: at the top dose activity change, negative = inhibition, hits mostly inhibitors; actives 1.2% (n = 390,000); further: on the % scale 0 is the no-effect control and ±100 the full control effect
#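 Pol eta at 10 nM preincubated with compounds 15 min at room temperature; reaction started with fluorescent substrate (50 nM final) and read kinetically at 0 and 10 min.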
# POLB inh: qHTS Assay for Inhibitors of DNA Polymerase Beta. Potency, µM (titrated, usually from 114 µM), without a hit: top-dose activity change, negative = inhibition, actives largely listed as inhibitors. Pol beta primer extension/strand displacement, fluorescence kinetic. P06746. AID 485314, 2010. actives 1.3% (n = 340,000); further: on the % scale 0 is the no-effect control and ±100 the full control effect
#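 Pol beta (10 nM) was preincubated with compound for 15 min at room temperature. The reaction was then started with 50 nM substrate and read immediately and after a further 10 min at room temperature.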
# * marks the source's active call; other numbers are inactive results; ? = inconclusive; / = no result shown; [ ] = another dose, or the depositor's remark. The call rests on the fitted dose curve; in most records, active means well fitted curve in the direction sought with a large enough effect; inconclusive means small, poorly fitted or top-dose-only effect, or another doubt; inactive means no such curve, though single readings can be large; an effect the other way counts as inactive or inconclusive. Potency means the concentration at half of the fitted maximal effect.
SMILES,Pol iota inh,WRN helicase inh,FEN1 inhibitor,Pol kappa inh,POLH inh,POLB inh
COc1cc(NC(=O)Cn2nc(C(F)(F)F)c3c2CCC3)cc(OC)c1OC,-19.3%,/,3.1%,-12.6%,-11.0%,7.1%
Oc1cccc(C=Nc2cccc3ccccc23)c1O,11.2µM*,-0.4%[11.6 µM],?,35.5µM*,-15.9%,8.91µM*
COc1ccc(OC)c(/C=N/NC(=O)c2[nH]ncc2Br)c1,-7.0%[58.9 µM],4.4%,2.6%,-2.6%,-19.9%,37.0%
CCCc1nc2sc3c(SCC(=O)NCc4ccco4)ncnc3c2c2c1CCC2,?,39.8µM*,?,28.2µM*,14.1µM*,10µM*
Cc1ccc2c(Sc3ccc(Cl)cc3)c(C(=O)NCCC(C)C)[nH]c2c1,11.1%,/,-14.1%,-1.6%,-16.1%,14.6%
COc1cccc(C2Nc3ccc4ccccc4c3C3=C2C(=O)CCC3)c1O (stereo unspecified),154.9%,10.7%,8.1%,1.3%,-12.2%,89.1µM*
CCCCCCCCCC[n+]1ccc(/C=C/c2c(C)[nH]c3ccccc23)cc1,-8.4%,/,79.4µM*,-23.3%,/,/
O=c1c(=O)n(-c2cccc(Cl)c2)ccn1Cc1cccc(F)c1,8.7%,/,-2.4%,-24.8%,-13.4%,31.6µM*
CN(C)c1ccc(C(=S)Nc2ccccc2)cc1,0.1%,-9.0%,15.1%,0.3%,-14.2%,-24.7%
CC(NC(=O)COC(=O)c1cc([N+](=O)[O-])ccc1N1CCOCC1)c1ccc(F)cc1 (stereo unspecified),?,-7.7%[11.6 µM],10.4%,?,56.2µM*,/
Oc1ccc(N=C/C=C/c2ccc(Br)cc2)cc1-c1nc2ccccc2s1,/,/,/,/,/,12.6µM*
Cc1c(C(=O)O)oc2c1-c1nn(Cc3ccc(Cl)cc3)cc1CC2,?,/,-11.5%,-34.4%,/,25.1µM*
COc1ccccc1CNC(=O)COCc1cc(-c2cccs2)on1,-3.2%,/,0.5%,-20.4%,-3.0%,-21.4%
COc1ccc(-c2nc(Cn3c(SCc4ccc(C)cc4)nc4cccnc43)c(C)o2)cc1OC,15.4%,/,1.9%,-7.4%,-23.2%,-15.3%
NC(=O)[C@H]1CC2(CC(c3cccc(NC(=O)[C@H]4CCC(=O)N4)c3)=NO2)CN1C(=O)c1ccccc1 (stereo partly specified),?,-6.7%[11.6 µM],79.4µM*,-8.0%,-8.8%,-24.9%
O=C(O)/C=C/C(=O)Nc1ccc(Oc2ccc(NC(=O)/C=C/C(=O)O)cc2)cc1,/,/,/,/,/,39.8µM*
COC(=O)c1nc(NC(=O)C(C)(C)C)n[nH]1,79.4µM*,10.3%,-16.4%,-8.2%,1.8%,0.8%
O=C(NCC(c1ccc2c(c1)OCO2)N1CCOCC1)C(=O)Nc1ccccc1 (stereo unspecified),17.8µM*,/,-8.1%,-7.6%[60.1 µM],-0.1%,18.1%
CC(=O)N1CCC2(CC1)OC(=O)C(C)=C2C(=O)Nc1ccccc1C(F)(F)F,4.0%,/,-3.9%,-6.5%,1.5%,7.5%
Cc1ccc(NC(=O)COC(=O)c2ccc3c(c2)NC(=O)C2CCCN32)cc1 (stereo unspecified),7.94µM*,-8.0%,2.0%,-5.8%,3.5%,16.0%
CCCC(=O)Nc1ccc(S(=O)(=O)Nc2cc(C)nc(C)n2)cc1,5.3%,-5.0%,5.6%,-18.3%,-5.7%,15.2%
O=c1[nH]c(Nc2ccc(F)cc2)cc2ccccc12,7.08µM*,-10.5%,3.2%,-6.0%,22.4µM*,-15.8%
O=C(CSc1nc(=O)n2cc(Cl)ccc2n1)Nc1cccc2ccccc12,?,-13.3%,0.4%,-43.7%,?,/
O=C(N/N=C/C=C/c1ccco1)c1cccnc1,31.6µM*,-21.9%[57.1 µM],-3.9%,-42.1%,?,-0.6%
O=C(/C=C/c1ccco1)OCc1nnc(-c2ccccc2)o1,79.4µM*,-17.7%,1.3%,-34.3%,23.5%,22.4µM*
SMILES,Pol iota inh,WRN helicase inh,FEN1 inhibitor,Pol kappa inh,POLH inh,POLB inh
CC(=O)NC(Cc1ccc(I)cc1)C(=O)NCC(N)C(=O)c1ccccc1 (stereo unspecified),-18.7%,/,-4.5%,-3.7%,/,/
CCOC(=O)c1c(NC(=O)c2cc(=O)c3c(C)cc(C)cc3o2)sc(C(C)=O)c1C,-1.2%,/,-3.8%,-2.9%,-7.2%,-0.6%
COc1cc(OC)c2c(O)c3c(c(-c4c5c(c(O)c6c(OC)cc(OC)cc46)CO[C@@H](C)[C@H]5O)c2c1)[C@H](O)[C@H](C)OC3,?,50.1µM*,?,39.8µM*,20µM*,35.5µM*
CC1(OC(=O)C2CCCC2)C(=O)C=C2C=C3CCCCN3C=C2C1=O (stereo unspecified),?,5.7%,-2.9%,?,?,13.2%
CCn1c(=N)c(S(=O)(=O)c2ccccc2)cc2c(=O)n3ccccc3nc21,3.5%,11.2%,-2.0%,5.8%,-2.4%,-1.0%
CCN(CC)c1ccc(C=C2C(=O)OC3(CCCCC3)OC2=O)cc1,?,50.1µM*,?,-2.0%,-1.3%,0.8%
O=C(O)c1ccccc1NS(=O)(=O)c1ccc(NN=Cc2ccc(F)cc2)c([N+](=O)[O-])c1,-18.0%,?,-22.6%,-18.7%,35.5µM*,/
Cc1cc(C)n(CCc2nc(-c3cccs3)cs2)n1,-8.3%,-15.0%,-2.4%,-18.6%,-6.4%,3.8%
Cc1cc(-c2ccc(N=Nc3ccc4c(S(=O)(=O)O)cc(S(=O)(=O)O)c(N)c4c3O)c(C)c2)ccc1N=Nc1ccc2c(S(=O)(=O)O)cc(S(=O)(=O)O)c(N)c2c1O,/,/,/,1.26µM*,/,/
O=C(COc1ccc(S(=O)(=O)N2CCCC2)cc1)NCc1ccco1,?,-15.7%,6.8%,-29.3%,?,?
CC1=CC(c2ccccc2)n2nc(N3C(=O)c4ccccc4C3=O)nc2N1 (stereo unspecified),6.8%,-13.5%[57.1 µM],0.5%,44.7µM*,-19.4%,-15.6%
Cc1ccc(S(=O)(=O)N2CCOCC2)cc1NC(=O)CSc1nc2ccccc2c(=O)n1Cc1ccccc1,23.2%,3.1%,-8.8%,6.1%,-5.6%,-9.7%
NC(=O)c1ccc([N+](=O)[O-])cc1SCc1ccccc1,?,-30.3%,-2.5%,?,?,39.8µM*
Cc1ccc(-c2nc(-c3cc4cccc(OCc5cccc(F)c5)c4oc3=O)no2)cc1,-7.9%,/,-2.2%,-25.6%,35.5µM*,35.5µM*
O=S(=O)(c1ccc2c(c1)OCCO2)N1CCN(c2nc(-c3cccs3)nc3ccccc23)CC1,15.0%,/,5.3%,2.0%,/,/
COc1ccc(S(=O)(=O)Nc2nc3ccccc3nc2Nc2ccc3c(c2)OCO3)cc1,/,/,/,/,/,2.0%

# High-throughput results from PubChem BioAssay.
